# Earlier results in PubChem BioAssay AID977611.
# Out of some 3,900 compounds screened, about 3,900 (100%) were called active. Cut-off not given; nearly all actives show Kd up to about 4200 µM. So high a share suggests a set chosen from earlier hits. Some of the results follow. Starred links: 1 amine or outer side, 2 acyl side, 3 side chain; linkers in the order of their positions; H or OH if unused. Positions of bridges follow the written chain, without caps; N, C: chain ends. Where a SMILES comes first, the peptide text is derived from it. Non-standard residues stand in square brackets, D forms with d. Square brackets hold non-standard residues; d marks the D form. Residues, ends and D or L forms follow the SMILES beside them. Peptide text beside a SMILES is read from it. [ ]: non-standard residue; d: D form. X1 = C[C@](CCCCCC=[*:3])(N[*:1])C(=O)[*:2]; X2 = C[C@@](CCCCC=[*:3])(N[*:1])C(=O)[*:2]; Orn(CH(NH2)2) = NC(N)NCCC[C@H](N)C(=O)O; R8 = C=CCCCCCC[C@@](C)(N)C(=O)O; S5 = C=CCCC[C@](C)(N)C(=O)O; Abu = CC[C@H](N)C(=O)O
# Test: PubChem AID 977611
# Conditions: PDB protein-ligand complexes, literature Kd
molecule,measurement,setting,value
CC[C@H](C)[C@H](NC(=O)[C@H](CC(=O)O)NC(=O)[C@H](Cc1c[nH]c2ccccc12)NC(=O)[C@H](Cc1ccccc1)NC(=O)[C@H](CCCCN)NC(=O)[C@H](CC(C)C)NC(=O)[C@@H](NC(=O)[C@H](Cc1ccccc1)NC(=O)[C@@H](N)CC(N)=O)[C@@H](C)O)C(=O)N[C@@H](Cc1ccccc1)C(=O)N[C@@H](CCCNC(N)N)C(=O)N[C@@H](CCCCN)C(=O)O (H-NFTLKFWDIF[Orn(CH(NH2)2)]K-OH),Kd,"protein: Chaperone surA-P1, PDB entry 2pv2",1.23 µM (active)
H-QLAWFDTDL-OH,Kd,"protein: Tax-interacting protein-1 (TIP-1), PDB entry 3diw",0.19 µM (active)
H-NFTLKFWDIF-OH,Kd,"protein: Chaperone surA(P2), PDB entry 2pv3",5.57 µM (active)
NCc1cccc(N2CCCC2)c1,Kd,"protein: CATIONIC TRYPSIN, PDB entry 4abh",71 µM (active)
NCc1cccc(-n2cccn2)c1,Kd,"protein: CATIONIC TRYPSIN, PDB entry 4abe",400 µM (active)
NCc1ccccc1-n1cccn1,Kd,"protein: INTEGRASE, PDB entry 4ahv",15000 µM (active)
NCc1cccc(-n2cccc2)c1,Kd,"protein: CATIONIC TRYPSIN, PDB entry 4abd",40 µM (active)
O[P+](O)(O)O[C@@H]1C(OCc2ccccc2)[C@H](O[P+](O)(O)O)[C@@H](O[P+](O)(O)O)C(OCc2ccccc2)[C@H]1O[P+](O)(O)O (stereo partly specified),Kd,"protein: Inositol hexakisphosphate and diphosphoinositol-pentakisphosphate kinase 2 PPIP5K2, PDB entry 4nzo",0.17 µM (active)
C[C@H]1O[C@H](O)[C@@H](O)[C@@H](O)[C@@H]1O,Kd,"protein: Pyocin L1, PDB entry 4led",5000 µM (active)
C[C@@H]1O[C@@H](O)[C@H](O)[C@H](O)[C@H]1O,Kd,"protein: Putative rhamnosidase, PDB entry 3w5n",135 µM (active)
O=S(=O)(Nc1nc2ccc(Cl)cc2s1)c1cc2ccccc2s1,Kd,"protein: 3-phosphoinositide-dependent protein kinase 1 PDK1, PDB entry 4rqv",9 µM (active)
H-SFGDGFADF-OH,Kd,"protein: AP-2 complex subunit ?-2, PDB entry 2iv9",46 µM (active)
H-DLLDSLGF-OH,Kd,"protein: Chemotaxis protein cheY, PDB entry 2pmc",64.7 µM (active)
H-DEEGGGEEDQDFDLSQLH-OH,Kd,"protein: p120 catenin isoform 4A delta 1 (deletion, residues 613-643), PDB entry 3l6x",40 µM (active)
CC(C)C[C@H](NC(=O)[C@@H](N)CC(=O)O)C(=O)N[C@@H](Cc1ccccc1)C(=O)O (H-Asp-Leu-Phe-OH),Kd,"protein: DNA polymerase III subunit beta, PDB entry 4k3m",281 µM (active)
H-SGFSF-OH,Kd,"protein: Ras GTPase-activating protein-binding protein 1, PDB entry 4fcm",115 µM (active)
CC(C)C[C@H](NC(=O)[C@@H]1CCCN1C(=O)[C@@H]1CCCN1C(=O)[C@H](CC(C)C)NC(=O)[C@@H]1CCCN1C(=O)[C@H](CCCNC(N)N)NC(=O)[C@@H](N)CCCCN)C(=O)N1CCC[C@H]1C(=O)N[C@@H](CO)C(=O)O (H-K[Orn(CH(NH2)2)]PLPPLPS-OH),Kd,"protein: phosphatidylinositol 3-kinase (PI3K) SH3 domain, PDB entry 3i5r",40 µM (active)
H-APPPRPPPPE-OH,Kd,"protein: The first SH3 domain from CAP/Ponsin, SH3a, PDB entry 4lnp",214 µM (active)
H-LAPPKPPLPE-OH,Kd,"protein: The second SH3 domain from CAP/Ponsin, SH3b, PDB entry 4ln2",248 µM (active)
CC(C)CCCCCCC(=O)N[C@H]1[C@H](Oc2c3cc4cc2Oc2ccc(cc2Cl)C[C@H]2NC(=O)[C@H](N)c5ccc(O)c(c5)Oc5cc(O)cc(c5)[C@H](NC2=O)C(=O)N[C@H]4C(=O)N[C@H]2C(=O)N[C@H](C(=O)N[C@H](C(=O)O)c4cc(O)cc(O)c4-c4cc2ccc4O)[C@H](O)c2ccc(cc2)O3)O[C@H](CO)[C@@H](O)[C@@H]1O,Kd,"protein: Maltose-binding periplasmic protein, C-terminal fused by Cys-Lys-D-Ala-D-Ala, PDB entry 3vfj",0.091 µM (active)
H-SYGHLSIG-OH,Kd,"protein: MALTOSE-BINDING PERIPLASMIC PROTEIN, SUPPRESSOR OF FUSED HOMOLOG (W61D, L62S, G63F, P453A, K457A mutation), PDB entry 4blb",4.47 µM (active)
H-GSYGHLSIGT-OH,Kd,"protein: Sufu, PDB entry 4kmd",3.86 µM (active)
OS(O)(O)CCNC1CCCCC1,Kd,"protein: Interleukin-13 receptor subunit alpha-1, PDB entry 4hwb",0.00057 µM (active)
CC(=O)NCCCC[C@H](NC(=O)[C@H](CCCNC(N)N)NC(=O)[C@H](C)NC(=O)[C@@H](NC(=O)[C@H](CCC(N)=O)NC(=O)[C@H](CCCCN)NC(=O)[C@@H](NC(=O)[C@H](CCCNC(N)N)NC(=O)[C@H](C)N)[C@@H](C)O)[C@@H](C)O)C(=O)N[C@@H](CO)C(=O)N[C@H](C(=O)NCC(=O)NCC(=O)N[C@@H](CCCCN)C(=O)N[C@@H](C)C(=O)O)[C@@H](C)O,Kd,"protein: Histone acetyltransferase PCAF, PDB entry 2rnw",1050 µM (active)
C[C@H](N)C(=O)N[C@@H](CCCNC(N)N)C(=O)N[C@H](C(=O)N[C@@H](CCCC[N+](C)(C)C)C(=O)N[C@@H](CCC(N)=O)C(=O)N[C@H](C(=O)N[C@@H](C)C(=O)N[C@@H](CCCNC(N)N)C(=O)N[C@@H](CCCCN)C(=O)N[C@@H](CO)C(=O)N[C@H](C(=O)NCC(=O)NCC(=O)N[C@@H](CCCCN)C(=O)N[C@@H](C)C(=O)O)[C@@H](C)O)[C@@H](C)O)[C@@H](C)O,Kd,"protein: bromodomain PHD finger transcription factor, PDB entry 2fuu",2.7 µM (active)
O=C(O)c1ccc2cc[nH]c2c1,Kd,"protein: Protease (Q7K, L33I, L63I, C67A, C95A mutation), PDB entry 4ej8",4.1 µM (active)
CSCC[C@H](NC(=O)[C@H](C)N)C(=O)N[C@@H](CCCCN)C(=O)N[C@@H](CCCNC(N)N)C(=O)N[C@@H](Cc1cnc[nH]1)C(=O)NCC(=O)N[C@@H](CC(C)C)C(=O)N[C@@H](CC(=O)O)C(=O)N[C@@H](CC(N)=O)C(=O)N[C@@H](Cc1ccc(O)cc1)C(=O)N[C@@H](CCCNC(N)N)C(=O)NCC(=O)N[C@@H](Cc1ccc(O)cc1)C(=O)N[C@@H](CO)C(=O)O (H-AMK[Orn(CH(NH2)2)]HGLDNY[Orn(CH(NH2)2)]GYS-OH),Kd,"protein: I-Ag7, PDB entry 1f3j",6 µM (active)
H-AHGMLKLYYGLS-OH,Kd,"protein: Syntaxin-6, PDB entry 4j2c",5.6 µM (active)
CC(=O)N[C@H](C(=O)N[C@@H](CO)C(=O)N[C@@H](Cc1ccccc1)C(=O)N[C@]1(C)CCCCCC/C=C/CCC[C@@](C)(C(N)=O)NC(=O)[C@H](CC(C)C)NC(=O)[C@H](CC(C)C)NC(=O)[C@H](Cc2ccc(O)cc2)NC(=O)[C@H](Cc2c[nH]c3ccccc23)NC(=O)[C@H](Cc2ccc(O)cc2)NC(=O)[C@H](CCC(=O)O)NC1=O)[C@@H](C)O (Ac-TSF[R8]EYWYLL[S5]-NH2; staple (E) 4-11),Kd,"protein: E3 UBIQUITIN-PROTEIN LIGASE MDM2-M62A, PDB entry 4umn",0.0631 µM (active)
CC[C@H](N)C(=O)N[C@H](C(=O)N[C@@H](Cc1ccccc1)C(=O)N[C@]1(C)CCCCC/C=C/CCCC[C@@](C)(C(=O)N[C@@H](CCC(N)=O)C(=O)N[C@@H](CC(N)=O)C(=O)O)NC(=O)[C@H](CC(C)C)NC(=O)[C@H](CC(C)C)NC(=O)[C@H](CCCNC(N)N)NC(=O)[C@H](Cc2c[nH]c3ccccc23)NC(=O)[C@H](CC(C)C)NC(=O)[C@H](CC(N)=O)NC1=O)[C@@H](C)O (H-[Abu]TF[X1]NLW[Orn(CH(NH2)2)]LL[X2]QN-OH; staple (E) 4-11),Kd,"protein: E3 ubiquitin-protein ligase Mdm2, PDB entry 3v3b",0.055 µM (active)
CC(C)C[C@H](NC(=O)[C@]1(C)CCC/C=C\CCC[C@](C)(NC(=O)[C@H](CCCNC(N)N)NC(=O)[C@H](CO)NC(=O)[C@H](Cc2ccc(O)cc2)NC(=O)[C@H](CCCNC(N)N)NC(=O)[C@H](CCCCN)NC(=O)[C@@H](N)CCCCN)C(=O)N[C@@H](CCC(N)=O)C(=O)N[C@@H](CC(C)C)C(=O)N[C@@H](CC(C)C)C(=O)N1)C(N)=O,Kd,"protein: EUKARYOTIC TRANSLATION INITIATION FACTOR 4E, PDB entry 4bea",0.005 µM (active)
